# Screening data from PubChem BioAssay.
# tim10-1 inh: growth inhibitors of tim10-1 mutant yeast | inhibition, % at 20 µM | hit rate 2.2% among 330,000 | S. cerevisiae tim10-1 ts strain growth, BacTiter-Glo, 24 h;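 active means inhibition of at least 40%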;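 further: mutant grown at 25 °C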
# tim23-1 inh: growth inhibitors of tim23-1 mutant yeast | S. cerevisiae tim23-1 growth, BacTiter-Glo luminescence, 24 h | inhibition, % at 20 µM | hit rate 1.3% among 330,000 | AID 463212;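 active means growth inhibition of the mutant yeast at or above 50%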;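 further: temperature-sensitive mutant grown at 25 °C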
# NLRP3 yeast inh: NALP3 inhibition in yeast; Yeast reconstituted NLRP3/ASC/caspase-1, beta-gal luminescence, 24 h; hit rate 0.39% among 330,000; inhibition, % at 10 µM;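 active means inhibition of 50% or more; inactive means inhibition below 50%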
# TIM10 inh: growth inhibitors of TIM10 yeast strain | inhibition, % at 10 µM | S. cerevisiae TIM10 strain growth, BacTiter-Glo luminescence, 24 h | hit rate 1.4% among 330,000;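 active means inhibition of 40% or more at the single tested concentration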;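 further: wild-type TIM10 isogenic control strain grown at permissive 25 °C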
# PfHsp90 yeast 2: reduces growth (ATP signal) of yeast expressing P. falciparum Hsp90; S. cerevisiae expressing PfHsp90, BacTiter-Glo ATP, 48 h; yeast lacking PDR1 and PDR3 efflux regulators; inhibition, % at 9.4 µM; hit rate 0.32% among 310,000;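 active means every replicate shows inhibition above about 80%, whatever the replicate mean, limit read from the data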
# tim10 confirm: TIM10 yeast growth inhibition, confirmed; shares compounds with TIM10 inh; inhibition, % at 10 µM; S. cerevisiae tim10 strain growth, BacTiter-Glo luminescence, 24 h; hit rate 63% among 4,600;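 active means inhibition of yeast growth at or above a set limit in either of two replicates at 10 µM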; further: this counterscreen used the strain with wild-type TIM10
# Hits are given with their value; – = inactive; · = no result shown. The list is not random: actives were taken first. Their share in the collection is about 3.7%.
SMILES,tim10-1 inh,tim23-1 inh,NLRP3 yeast inh,TIM10 inh,PfHsp90 yeast 2,tim10 confirm
CN(C)CCNC(=O)C(=O)C1C(=O)Nc2ccccc21 (stereo not drawn),–,–,–,–,·,·
CC(=O)Oc1cc(C(=O)OCC(=O)NC23CC4CC(CC(C4)C2)C3)cc(OC(C)=O)c1OC(C)=O,·,·,·,·,–,·
Cc1cc(C)cc(C(=O)OCC(=O)NC2CCCC2)c1,–,–,–,–,–,·
Clc1c(-c2ccccc2)nc2ccccn12,–,–,–,97,–,–
CCOc1ccc(-c2cccc(NC(=O)COc3ccc(Cl)cc3)c2)nn1,–,–,–,–,–,·
Nc1c(C(=O)O)sc2nc(-c3ccccc3)c3c(c12)CCCC3,–,–,–,–,–,·
CCOc1ccccc1CN1CCNC(=O)C1CC(=O)NCCCn1cccn1 (stereo not drawn),–,–,–,–,–,·
O=C(C#Cc1ccccc1)c1cccc([N+](=O)[O-])c1,–,–,–,72,152,70
CCC(C)NC(=O)c1cc2cc3ccc(OC)cc3nc2s1 (stereo not drawn),–,–,–,46,–,–
COc1ccc(OC)c(NS(=O)(=O)c2cc3c4c(c2)CCN4C(=O)CC3)c1,–,–,–,–,–,·
O=Cc1[nH]c2ccccc2c1N(C(=O)CCl)c1ccc([N+](=O)[O-])cc1,–,–,–,41,–,–
CCn1c(C)cs/c1=N\C(=S)Nc1ccccc1C,–,–,–,41,–,–
CN(C)CCN(C(=O)C1=COCCO1)c1nc2ccc(F)cc2s1,–,–,–,64,–,–
COc1ccc(NC(=O)/C(C#N)=C/c2ccc(Sc3nncn3C)c([N+](=O)[O-])c2)cc1,–,–,–,54.0,–,–
N/C(=N\OC(=O)/C=C/c1ccccc1Cl)c1ccccn1,–,–,–,51,–,55
CCN(CC)CCN(C(=O)c1ccc2c(c1)CCCC2)c1nc2c(C)cccc2s1,–,–,–,40,–,–
N#C/C(=C\c1ccc(O)cc1)C(=O)N1CCCC1,–,–,–,–,–,·
N#C/C(=N\Nc1cc(Cl)cc(Cl)c1)c1nnc2n1CCCCC2,–,–,–,41,·,–
CC(C)(C)CC(C)(C)NC(=O)Nc1cccc([N+](=O)[O-])c1,–,–,–,46.5,–,45.4
O=C(CC12CC3CC(CC(C3)C1)C2)N/N=C\c1ccc[nH]1,–,–,–,46,–,34
O=c1[nH]c(-c2ccccc2)ncc1Oc1ccccc1,–,–,–,–,·,·
O=C(N/N=C/c1ccccn1)c1ccc(N/N=C/c2ccccn2)cc1,–,–,–,62.0,–,33.9
CCN(CC(=O)NCc1cccs1)C(=O)CCOc1ccccc1,–,–,–,–,–,·
Cc1cccc2c1-c1sc(C(=O)N3CCCCC3)cc1CO2,–,–,–,–,–,·
O=C(Oc1ccc2c(=O)c(Cl)coc2c1)c1cccnc1,–,–,–,45,–,–
SMILES,tim10-1 inh,tim23-1 inh,NLRP3 yeast inh,TIM10 inh,PfHsp90 yeast 2,tim10 confirm
O=C(Oc1ccc2c(=O)c(Oc3ccc4ccccc4c3)coc2c1)c1cccnc1,–,–,–,–,–,·
COCCCn1nnnc1SCC(=O)N1c2ccccc2CC1C (stereo not drawn),–,–,–,–,–,·
COC(=O)C(C)N(C(=O)c1cccc(Cl)c1)c1c(C)cccc1C (stereo not drawn),–,–,–,–,–,·
COc1ccc(Oc2nc(-c3ccccn3)nc3ccccc23)cc1,–,–,–,41,·,34
Cc1cc(C)c(NC(=O)CC(=O)c2ccccc2)c(Cl)c1,–,–,–,–,–,·
CC1CCCN(S(=O)(=O)c2ccc(NC(=O)CN3C(=O)NC(C)(c4ccccc4)C3=O)cc2)C1 (stereo not drawn),–,–,–,–,–,·
CCc1c(-c2ccccc2)nc2sc3c(c2c1N)CCCC3,–,–,–,45,–,49
COc1cnc(-c2ccccn2)nc1Oc1cccc(Cl)c1,–,–,–,46,–,49
CCCSc1nsc(NC(=O)C(c2ccccc2)c2ccccc2)n1,–,–,–,–,–,·
CCn1c(CNc2ccc(Cl)cc2)nnc1SCC(=O)OC1CCCCC1,–,–,–,45.2,–,–
CC(=O)Nc1ccc(S(=O)(=O)NCc2nc(-c3cccc(C)c3)no2)cc1,–,–,–,–,–,·
Cc1cc(Sc2ncnc(N)c2[N+](=O)[O-])ncn1,–,–,–,42,–,–
CC(C)(C)c1nc(NC(=O)Nc2ccccc2)sc1Br,–,–,–,49,–,49
COc1ccc(CCNc2oc(COc3ccccc3F)nc2C#N)cc1OC,–,–,–,–,–,·
S=C(Nc1ccccc1)N1CCC(Cc2ccccc2)CC1,–,–,–,–,–,·
Cc1ccc(C)c(Oc2ncnc(N)c2[N+](=O)[O-])c1,–,–,–,–,–,·
Cc1cccc(OCCCCc2c(C)n[nH]c2C)c1,–,–,–,40,–,39
FC(F)Oc1ccc(NC(=S)NCc2ccccc2)cc1Cl,–,–,–,50,·,33
O=C(CSc1nc(C2CC2)nc2c1cnn2-c1ccccc1)Nc1c[nH]c(=O)[nH]c1=O,–,–,–,–,–,·
Cc1cc(C)c(NS(=O)(=O)c2cccc3cccnc23)c(C)c1,–,–,–,–,–,·
CCOC(=O)c1nnn(-c2ccc([N+](=O)[O-])cc2[N+](=O)[O-])c1C,–,–,–,41.2,–,36.8
CC1CCN(S(=O)(=O)c2ccc3c(c2)CCN3C(=O)C2CCC2)CC1,–,–,–,–,–,·
CCC(C)(C(=O)NC1CCCC1)N(Cc1cccs1)C(=O)Cc1cccs1 (stereo not drawn),–,–,–,45,–,–
CN1C[C@@H]2[C@@H]3C(=O)N(C)C(=O)[C@@H]3[C@](Cc3ccccc3)(C1=O)N2C(=O)c1ccc(F)cc1,·,·,·,·,–,·
CC(=O)NC(CC(=O)N(Cc1ccccc1)c1ccc(C)cc1)c1ccccc1 (stereo not drawn),–,–,–,–,–,·
SMILES,tim10-1 inh,tim23-1 inh,NLRP3 yeast inh,TIM10 inh,PfHsp90 yeast 2,tim10 confirm
COCCCn1c(=O)c2sccc2n2c(CCCC(=O)NCC3CCCO3)nnc12 (stereo not drawn),–,–,–,–,–,·
Cc1ccccc1C(=O)N1CCC(C(=O)OCc2ccccn2)CC1,–,–,–,–,–,·
COc1ccc(Cc2nc(C(=O)Nc3ccc(Cl)cc3)cs2)cc1,–,–,–,47,–,37
Cc1ccc(NC(=S)NC(=O)C2CCCC2)c(Br)c1,–,–,–,41.2,–,35.1
Cc1ccc(-n2nnc3c(=O)oc4ccccc4c32)cc1,–,–,–,77,–,91
Cc1c(C)c2ccc(OC(C)C(=O)N3C[C@H]4C[C@@H](C3)c3cccc(=O)n3C4)c(C)c2oc1=O (stereo partly drawn),–,–,–,59,–,–
